# Results taken from PubChem BioAssay (NCI).
# This is part of a sample that, as a whole, favours compounds with a hit. Of some 83,000 tested, about 20% had one in any assay.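 Cells were grown in 96-well plates and exposed to the test compound at a single concentration for 48 hours; results are reported as percent growth, with values below 10 considered active.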 Unmarked numbers belong to inactive results. The source made the active and inactive calls.
# Assays:
# Assay in all cases: NCI-60 one-dose screen, 48 h (100 = growth as untreated, 0 = no growth, -100 = all killed)
# Settings in all cases: 10 µM unless noted
# SR leukemia = test system: SR leukemia
# RPMI-8226 leukemia = test system: RPMI-8226 leukemia
# OVCAR-8 ovarian = test system: OVCAR-8 ovarian
# OVCAR-5 ovarian = test system: OVCAR-5 ovarian
# OVCAR-4 ovarian = test system: OVCAR-4 ovarian
# IGROV1 ovarian = test system: IGROV1 ovarian
# OVCAR-3 ovarian = test system: OVCAR-3 ovarian
# HS 578T breast = test system: HS 578T breast
# NCI/ADR-RES ovarian = test system: NCI/ADR-RES ovarian
# SK-OV-3 ovarian = test system: SK-OV-3 ovarian
Structure (SMILES),growth (SR leukemia),growth (RPMI-8226 leukemia),growth (OVCAR-8 ovarian),growth (OVCAR-5 ovarian),growth (OVCAR-4 ovarian),growth (IGROV1 ovarian),growth (OVCAR-3 ovarian),growth (HS 578T breast),growth (NCI/ADR-RES ovarian),growth (SK-OV-3 ovarian)
CC1(/C=C/c2ccc(-c3ccccc3)cc2)CCn2cnc3ncnc(c32)N1O (stereo unspecified),18.3%,21.3%,25.7%,47.9%,36.6%,15.3%,37.2%,55.5%,3.15% (active),
CN1C(=O)/C(=C/c2ccc(C(=O)Nc3ncc(Cc4cccc(C(F)(F)F)c4)s3)cc2)SC1=S,52.6%,22.1%,59.8%,60.8%,,56.7%,71.1%,63.9%,,50.6%
CCCn1c(=S)sc2c(NNC(C)=O)nc(C)nc21,158%,93.1%,102%,98%,,37.1%,118%,97.7%,101%,99.9%
Cc1oc(-c2ccc(Cl)cc2)nc1C1=NN(C(=O)c2ccncc2)C(c2ccccc2)C1 (stereo unspecified),101%,80.3%,95.4%,105%,,71.3%,92.4%,87.4%,94%,91.9%
CCOC(=O)C1=C(CC(O)c2ccc(OC)cc2OC)NC(=O)NC1c1ccccc1 (stereo unspecified),75.9%,99.2%,109%,88.7%,,118%,109%,,107%,114%
COC(=O)c1nc(-c2ccccc2)oc1S(=O)(=O)N1CCCC(C)C1 (stereo unspecified),0.921% (active),51%,81.9%,87.4%,83.2%,64%,48.9%,104%,100%,
Cc1ncc(C(=O)Nc2ccc(CN3CCN(C)CC3)c(C(F)(F)F)c2)cc1C#Cc1cnc(N)c2ccc(C#N)cc12,4.87% (active),7.42% (active),3.22% (active),-24.7% (active),,-43.9% (active),25%,-8.89% (active),39%,-14.6% (active)
O=C(NN1C(=O)CSC1c1cccc([N+](=O)[O-])c1)c1ccc(NC(=O)c2ccccn2)cc1 (stereo unspecified),20.5%,103%,99.5%,92.6%,,90%,103%,103%,90.8%,104%
Cc1c2cnccc2c(C)c2c1c1cc(CO)ccc1n2C,8.41% (active),-20.5% (active),-13.8% (active),-27.5% (active),,-36.4% (active),-33.7% (active),-13.1% (active),-24.6% (active),
Nc1ncnc2c1N=C(c1ccc(Cl)cc1)CC(c1cccc(Nc3ccnc4cc(Cl)ccc34)c1)N2 (stereo unspecified),-12.6% (active),,77.9%,111%,70.7%,66.7%,80.6%,68.2%,73.1%,80.5%
CC(C)(C)c1ccc(C(=O)N/N=C/c2ccc(O)cc2O)cc1,19.8%,,17.4%,34.4%,22%,20%,12.1%,38.1%,5.92% (active),23.2%
O=C1C=CC2(O)OC/C(=C\c3ccccc3)C(O)=C2C1=O (stereo unspecified),6.55% (active),,8.41% (active),29.3%,30.4%,-13% (active),11.7%,39%,16.7%,86.6%
O=C(Cn1nc(-c2cccc3ccccc23)ccc1=O)NCc1cccc(Cl)c1,22.2% [50 µM],,39.5% [50 µM],67.8% [50 µM],41.4% [50 µM],47.2% [50 µM],38.6% [50 µM],61.6% [50 µM],27.1% [50 µM],61.5% [50 µM]
CCCCNC(=O)c1ccc2c(c1)nc(-c1ccccc1)n2C1CCCCC1,69.2%,,102%,102%,102%,109%,115%,110%,98%,48.4%
Cc1sc2nc(NCCN)[nH]c(=O)c2c1C,89.6%,,101%,89.5%,,100%,96.7%,,94.8%,111%
CCN(CC)CCOc1ccc2c(-c3ccccc3)c(-c3ccc(OC)cc3)c(=O)oc2c1,21.9%,,72.6%,91.6%,73.7%,110%,94.3%,63.4%,66.7%,84%
O=c1cc(CNc2cc(F)cc(F)c2)c2ccc(I)cc2[nH]1,-0.446% (active),15.8%,53.5%,64.3%,,45.9%,11.2%,19.9%,26.3%,
CCCCn1c(NC(C)=O)c(S(=O)(=O)c2ccccc2)c2nc3ccccc3nc21,86.9%,,98.9%,93.2%,100%,76.3%,95.7%,95.9%,,98.5%
CSc1nc2ccc(C)cc2cc1/C=C1/C=C(c2ccccc2)NC1=O,10.1%,,55.5%,63.9%,,25.6%,6.24% (active),28.9%,51.6%,76.2%
CN(C)CCCNC(=O)c1cncnc1Nc1ccc2c(ccn2Cc2cccc(F)c2)c1,-10.3% (active),,101%,97.5%,116%,90.1%,93.4%,81.3%,99.2%,111%
O=S(Nc1ccccc1)c1ccc(Cl)cc1 (stereo unspecified),78.8%,,100%,109%,95.5%,105%,112%,84.6%,106%,109%
CCOC(=O)c1[nH]cc2c1CCc1sc(Nc3ccccn3)nc1-2,56.8%,,83.1%,109%,72.7%,97.6%,82.2%,95.6%,72.5%,100%
O=C1CCCC1[n+]1ccccc1 (stereo unspecified),127%,,85.8%,70.5%,98%,101%,97.8%,114%,103%,80.1%
N=C(N)c1ccc(-c2ccc(-c3cc(Cl)cc(Cl)c3)s2)s1,-29.4% (active),,-34.6% (active),3.07% (active),-58% (active),-26.7% (active),-76.2% (active),,-21.4% (active),88.7%
CN1CC(c2ccc(Br)cc2)C(C(=O)c2ccc(Br)cc2)C12C(=O)Nc1ccccc12 (stereo unspecified),68.1%,,83.8%,82.1%,63.6%,62.6%,79.3%,89.3%,58.9%,80.8%
C#CCOc1cccc(Nc2ncnc3c2ncn3C2CCN(C(=O)CCl)C2)c1 (stereo unspecified),-23.8% (active),,5.81% (active),-88.4% (active),,-58.3% (active),-90.9% (active),14%,15.7%,48.4%
CNC(=O)Nc1ccc(-c2ccc3ncnc(Nc4cccc(Cl)c4)c3c2)cc1,27.6%,,54.6%,55.1%,69.7%,12.3%,39.6%,46.5%,57.6%,19.3%
COc1ccc(-c2cc(-c3cccnc3)nc3sc4c(N)c(C(C)=O)c(-c5ccccc5)nc4c23)cc1OC,75.4%,,84.9%,89.5%,90.7%,98.5%,82.4%,45.6%,79%,110%
O=C1O[C@@H](c2ccccc2Cl)[C@@H]2c3cc4c(cc3CCN12)OCO4,100%,,98.7%,113%,104%,94%,100%,101%,104%,119%
